# Measured values published in PubChem BioAssay (EPA / NIEHS).
# Some structures have more than one record in an assay (separate samples or runs), and their calls can disagree. Activity calls are given as the source filed them. Rule for the calls: active = hit-call score of the fitted dose curve at least 0.9, where 1 is the maximum; inactive = score below 0.9.
# Molecular target: Myc proto-oncogene protein (Homo sapiens) (UniProt P01106)
# Assay: ATG_Myc_CIS: Attagene CIS-FACTORIAL HepG2 Assay for human Myelocytomatosis (Myc) Proto-Oncogene Transcription Factor (AID 2282990)
# Settings: HepG2, Attagene cis-reporter transcription factor activity; actives raise or lower the signal
# Protocol: ATG_CIS is a cell-based, multiplexed-readout assay that uses HepG2, a human liver cell line, with measurements taken at 24 hours after chemical dosing in a 24-well plate.ATG_Myc_CIS is one of 52 assay component(s) measured or calculated from the ATG_CIS assay. It is designed to make measurements of mRNA induction, a form of inducible reporter, as detected with fluorescence intensity signals by Reverse transcription polymerase chain reaction (RT-PCR) and Capillary electrophoresis technology.Data from the assay component ATG_Myc_CIS was analyzed into 1 assay endpoint. This assay endpoint, ATG_Myc_CIS, was analyzed with bidirectional fitting relative to DMSO as the negative control and baseline of activity. Using a type of inducible reporter, measures of mRNA for gain or loss-of-signal activity can be used to understand the reporter gene at the transcription factor-level as they relate to the gene MYC. Furthermore, this assay endpoint can be referred to as a primary readout, because this assay has produced multiple assay endpoints where this one serves a reporter gene function. To generalize the intended target to other relatable targets, this assay endpoint is annotated to the dna binding intended target family, where the subfamily is basic helix-loop-helix leucine zipper.
# Human liver HepG2 cells are transiently transfected with multiple reporter transcription units (MRTUs) in 6-well plates using FuGene 6 reagent (Roche; 3 ml FuGene/1 mg DNA). The MRTU constructs are regulated by a cis-regulating element (promoter). […] A major difference between the CIS and TRANS system is that in CIS activities of endogenous TFs are measured, whereas the TRANS assay evaluates changes in activities of exogenous, chimeric NR-Gal4 proteins. […] At the end of 24 hour incubation, total RNA was isolated using TriZol reagent (Invitrogen). The isolated RNA is then reverse-transcribed using oligo(dT) primer and Mo-MLV reverse transcriptase (Invitrogen) with DNAse I (Ambion) treatment for 30 min. The one-tenth of the produced cDNA was amplified by PCR using Taq DNA polymerase (Invitrogen) and two reporter sequence-specific primers. The PCR products were fluorescently labeled by primer extension with 6-arboxyfluorescein (6-FAM) 5'-labeled reporter sequence-specific primer (2 min at 95 C, 20 s at 68 C and 10 min at 72 C) and these products were digested with 5U of HpaI (New England Biolabs) for 2h at 37 C. The fragments were purified using Qiaquick PCR columns (Qiagen), analyzed on an ABI 3130xL genetic analyzer (Applied Biosystems) with peak positions identified by using a set of X-rhodamine (ROX)-labeled MapMarker1000 molecular weight standards (BioVentures). The raw capillary electrophoresis data was processed using Attagraph software (Attagene).
# Chain of Myc proto-oncogene protein (Homo sapiens) (P01106 whole entry, looked up): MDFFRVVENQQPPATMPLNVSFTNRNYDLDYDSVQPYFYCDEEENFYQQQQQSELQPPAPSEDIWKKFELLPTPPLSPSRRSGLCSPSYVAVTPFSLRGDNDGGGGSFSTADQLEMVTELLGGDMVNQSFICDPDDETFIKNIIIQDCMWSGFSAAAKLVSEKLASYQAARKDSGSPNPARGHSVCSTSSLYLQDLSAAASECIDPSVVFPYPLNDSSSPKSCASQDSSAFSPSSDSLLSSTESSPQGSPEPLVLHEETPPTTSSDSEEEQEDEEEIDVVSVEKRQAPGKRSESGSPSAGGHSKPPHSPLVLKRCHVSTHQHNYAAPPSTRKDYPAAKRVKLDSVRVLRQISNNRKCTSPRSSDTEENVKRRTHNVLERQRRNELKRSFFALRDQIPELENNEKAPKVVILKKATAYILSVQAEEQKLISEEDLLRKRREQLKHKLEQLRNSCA
SMILES,outcome,AC50
CC(C)(c1ccc(O)cc1)c1ccc(O)cc1,inactive,2.29 µM (active)
CCCCCCC(C)OC(=O)COc1nc(F)c(Cl)c(N)c1Cl (stereo not given),inactive,–
CC(=O)S[C@@H]1CC2=CC(=O)CC[C@]2(C)[C@H]2CC[C@@]3(C)[C@@H](CC[C@@]34CCC(=O)O4)[C@H]12,inactive,7.76 µM (active)
C=CCOC(Cn1ccnc1)c1ccc(Cl)cc1Cl (stereo not given),–,75.3 µM (active)
CC(C)(C)[C@@H](O)[C@@H](Cc1ccc(Cl)cc1)n1cncn1,inactive,–
CCCOC(=O)NCCCN(C)C,inactive,–
CCCCCOC(=O)COc1cc(N2C(=O)C3=C(CCCC3)C2=O)c(F)cc1Cl,inactive,–
COCCO,inactive,–
C[C@]12CC[C@@H]3c4ccc(O)cc4C[C@@H](CCCCCCCCCS(=O)CCCC(F)(F)C(F)(F)F)[C@H]3[C@@H]1CC[C@@H]2O (stereo not given in full),inactive,–
c1ccc2[nH]c(-c3cscn3)nc2c1,inactive,–
CCOC(=O)c1ccc(O)cc1,inactive,–
CCN(Cc1c(F)cccc1Cl)c1c([N+](=O)[O-])cc(C(F)(F)F)cc1[N+](=O)[O-],inactive,–
O=C(O)c1ccccc1,inactive,–
O=C(c1ccc(O)cc1O)c1ccc(O)cc1O,inactive,–
CCCCC(CC)COC(=O)c1ccccc1C(=O)O (stereo not given),inactive,–
CCOC(=O)NCCOc1ccc(Oc2ccccc2)cc1,inactive,–
CC(C)CCCCCCc1ccc(O)cc1,inactive,15.4 µM (active)
CCSC(=O)N(CC(C)C)CC(C)C,inactive,–
CCOC(=O)COc1cc(-n2ncc(C(F)(F)F)c(C)c2=O)c(F)cc1Cl,inactive,–

SMILES,outcome,AC50
C[C@]12C[C@H](O)[C@H]3[C@@H](CCC4=CC(=O)CC[C@@]43C)[C@@H]1CC[C@@H]2C(=O)CO,inactive,–
O=C(O)C1(C(=O)Nc2ccc(Cl)cc2Cl)CC1,inactive,–
CCCOC(=O)c1ccc(C(=O)OCCC)nc1,inactive,–
N[C@@H](Cc1cc(I)c(Oc2ccc(O)c(I)c2)c(I)c1)C(=O)O,inactive,–
CC1(C)C(C=C(Cl)Cl)C1C(=O)OCc1cccc(Oc2ccccc2)c1 (stereo not given),inactive,–
CCCN(CCC)C(=O)SCC,inactive,–
COC(=O)c1ccc(CNS(C)(=O)=O)cc1S(=O)(=O)NC(=O)Nc1nc(OC)cc(OC)n1,inactive,–
CCN(CC)C(=O)c1cccc(C)c1,inactive,–
c1ccc(Nc2ccccc2)cc1,inactive,–
COC(=O)c1cccc(C)c1S(=O)(=O)NC(=O)Nc1nc(OCC(F)(F)F)nc(N(C)C)n1,inactive,–
COC(=O)c1c(Cl)nn(C)c1S(=O)(=O)NC(=O)Nc1nc(OC)cc(OC)n1,inactive,–
S=C([S-])NCCNC(=S)[S-].[Mn+2],inactive,–
CCOC(=O)C(C)Oc1ccc(Oc2nc3ccc(Cl)cc3o2)cc1 (stereo not given),inactive,–
OB(O)O,inactive,–
CN(C)C(=O)Nc1ccc(Cl)c(Cl)c1,inactive,–
C#CCOC(=O)[C@@H](C)Oc1ccc(Oc2ncc(Cl)cc2F)cc1,inactive,–
Oc1ccc(C(c2ccc(O)cc2)C(Cl)(Cl)Cl)cc1,inactive,–
COC(=O)c1ccccc1S(=O)(=O)NC(=O)Nc1nc(OC(F)F)cc(OC(F)F)n1,inactive,–
